Source: PubChem BioAssay (NCATS)
“And” between values parts separate entries of the source, which are not always exact repeats. Equal values may be shown once. A number with no mark means an inactive call. Results filed as inconclusive are left out. A call without a number means that no potency is given here. The source made the active and inactive calls. Unless noted, calls come from the whole dose curve; as a rule, active = well fitted curve in the direction sought with a large enough effect; inconclusive = small, poorly fitted or top-dose-only effect, or another doubt; inactive = no such curve, though single readings can be large; an effect the other way counts as inactive or inconclusive.

Experiments:
[1] = biological target: Cytochrome P450 3A4 (Homo sapiens) (UniProt P08684); assay: qHTS Assay for Inhibitors and Substrates of Cytochrome P450 3A4 (AID 884); note: series mostly up to about 57 µM; nearly all actives have a fitted effect of over 50% in size
Outline: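 20 nM human CYP3A4 with 25 uM Luciferin-PPXE (at KM) in 200 mM KPO4, preincubated 10 min with compound; NADPH regeneration started a 60 min RT reaction. Luciferin detected by luminescence, normalized to 57 uM ketoconazole as full inhibition.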

[2] = MultiTox-Fluor Cytotoxicity Assay - LYMP1-001 - Live Cells (AID 947)
[3] = Cell Viability - LYMP2-004 (AID 966); note: nearly all actives have a fitted effect of over 65% in size
Outline: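 Lymphoblastoid LYMP2-004 cells, 2500 per well, were preincubated for 5 hr and then treated with compound for 24 h at 37 C in complete medium. Viability was read as cellular ATP by CellTiter-Glo luminescence, and AC50 values were taken from Hill fits to concentration-response data.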

[4] = Cell Viability - LYMP2-009 (AID 968); note: series mostly up to about 92 µM; nearly all actives have a fitted effect of over 55% in size
[5] = Cell Viability - LYMP2-012 (AID 982);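 note: cellular ATP by luciferase luminescence where a drop means cytotoxicity; cells exposed to compound for one day before reading; nearly all actives have a fitted effect of over 55% in size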
[6] = biological target: Estrogen receptor (Homo sapiens) (UniProt P03372); assay: qHTS assay for small molecule antagonists of estrogen receptor alpha signaling (AID 588513; active = well fitted curve in the direction sought with a large enough effect in the signal ratio, with a control signal flat, not every such curve was filed as active; the % refers to the signal ratio)
Outline: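 Fluorescence from CCF4 substrate after 2 h at room temperature gave reporter activity; cells had been exposed to compound and 0.5nM 17-beta-estradiol for 18 h at 37 C. Hill-equation fitting yielded IC50 and maximal response.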

[7] = biological target: Estrogen receptor (Homo sapiens) (UniProt P03372); assay: qHTS assay for small molecule agonists of estrogen receptor alpha signaling (AID 588514; calls by dose curve; note: nearly all actives have a fitted effect of over 70% in size; note: potency is the fitted concentration of half-maximal effect)
Outline: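 ER-alpha-UAS-bla GripTite HEK293 cells, 5000/well in 2% charcoal/dextran-stripped FBS medium, treated with compound titrations 18 h at 37 C. CCF4 beta-lactamase read by fluorescence after 2 h RT; normalised to 20 nM 17-beta-estradiol (100%) and DMSO (0%), Hill fit for EC50 and efficacy.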

[8] = biological target: Bile acid receptor (Homo sapiens) (UniProt Q96RI1); assay: qHTS assay for small molecule agonists of farnesoid X receptor signaling (AID 588527; calls by dose curve; note: series mostly up to about 77 µM); conditions: HEK293T FXR-UAS-bla, beta-lactamase ratio, 16 h; hits give high values
Outline: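 FXR-UAS-bla HEK293T cells (10% dialyzed FBS) preincubated 5-7 h at 37 C, then compounds at up to 92 uM for 16 h at 37 C. CCF4 beta-lactamase read-out after 2 h RT. Normalized to chenodeoxycholic acid (100 uM) and DMSO; Hill fit gave EC50 and efficacy.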

[9] = biological target: Peroxisome proliferator-activated receptor gamma (Homo sapiens) (UniProt P37231); assay: qHTS assay for small molecule agonists of peroxisome proliferator-activated receptor gamma signaling (AID 588536; active = well fitted curve in the direction sought with a large enough effect in the signal ratio, with a control signal flat, not every such curve was filed as active; the % refers to the signal ratio)
Outline: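 GeneBLAzer PPAR-gamma-UAS-bla HEK293 cells in 1% charcoal/dextran-treated FBS medium were treated 16 h at 37 C with compounds. Beta-lactamase activity was read by CCF4 ratio (460/530 nm). Response was normalized to 2 uM rosiglitazone (100%) and DMSO, then Hill-fitted for EC50 and efficacy.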

[10] = biological target: Vitamin D3 receptor (Homo sapiens) (UniProt P11473); assay: qHTS assay for small molecule antagonists of vitamin D receptor signaling (AID 588541; calls by dose curve;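 note: receptor activated by calcitriol during compound treatment; series mostly up to about 77 µM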)
Outline: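 VDR-UAS-bla HEK293T cells in 2% charcoal-stripped FBS were stimulated with 1-alpha,25-dihydroxyvitamin D3 (3 nM final) plus compound for 16 h at 37 C. The beta-lactamase CCF4 readout was normalized to 50 nM agonist and DMSO, and Hill fits gave IC50.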

[11] = biological target: Vitamin D3 receptor (Homo sapiens) (UniProt P11473); assay: qHTS assay for small molecule agonists of vitamin D receptor signaling (AID 588543; calls by dose curve)
Outline: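 Reporter cells (HEK293T, VDR-UAS-bla) were seeded in medium with 2% charcoal-stripped serum and incubated 5 h, then compounds in concentration series were added for 16 h at 37 °C. Stimulation was scaled between DMSO basal and 50 nM 1α,25-dihydroxyvitamin D3.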

[12] = qHTS assay for small molecule agonists of the antioxidant response element (ARE) signaling pathway (AID 651741; active = well fitted activation curve with a large enough effect in the signal ratio; the % refers to the signal ratio; note: potency is the fitted concentration of half-maximal effect)
Outline: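 CellSensor ARE-bla HepG2 cells (2,000/well) carrying ARE-driven beta-lactamase, exposed 16 h at 37 C. LiveBLAzer B/G FRET substrate added for 2 h at room temperature; fluorescence intensity read.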

[13] = qHTS assay for small molecule activators of the p53 signaling pathway (AID 651743; active = well fitted activation curve with a large enough effect in the signal ratio, not every such curve was filed as active; the % refers to the signal ratio; note: series mostly up to about 92 µM); conditions: HCT-116 p53RE-bla, beta-lactamase FRET ratio, 16 h; activation: hits give high values
Outline: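 p53RE-bla HCT-116 cells carrying a beta-lactamase reporter under p53 response elements were exposed to compounds for 16 hours at 37 C. Reporter activity read as fluorescence after 2 hours at room temperature with LiveBLAzer B/G FRET substrate.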

[14] = qHTS assay for small molecule activators of the nuclear factor-kappa B (NF-kB) signaling pathway (AID 651749; active = well fitted activation curve with a large enough effect in the signal ratio; the % refers to the signal ratio; note: series mostly up to about 77 µM); conditions: NF-kB-bla ME-180 cells, beta-lactamase FRET ratio, 16 h; activation: hits give high values
Outline: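 NF-kB-bla ME-180 cells carrying a beta-lactamase reporter under an NF-kB response element, 2,000 cells/well, exposed to compound for 16 hr at 37C; FRET-based beta-lactamase fluorescence read-out of pathway activation.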

[15] = biological target: Nuclear receptor ROR-gamma (Homo sapiens) (UniProt P51449); assay: qHTS assay for small molecule antagonists of the retinoid-related orphan receptor gamma (ROR-gamma) signaling pathway (AID 651802);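 note: luciferase reporter luminescence driven by ROR response element; series mostly up to about 92 µM; nearly all actives have a fitted effect of over 60% in size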
Outline: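 CHO cells with TET-inducible ROR-gamma and RORE-luciferase reporter, dosed then doxycycline-induced. After 16 h at 37C, One-Glo luminescence read; decreased signal indicates antagonism.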

[16] = qHTS assay for small molecule antagonists of the retinoid-related orphan receptor gamma (ROR-gamma) signaling pathway - cell viability counter screen (AID 720652; active = well fitted curve in the direction sought with a large enough effect in the repeat runs; an effect the other way counts as inactive or inconclusive;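 note: series mostly up to about 92 µM; compound exposure lasted 16 hr before ATP read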)
Outline: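 CHO cells carrying TET-inducible ROR and RORE-luciferase reporter, plated 5 hr, then dosed with compound plus doxycycline. After 16 hr at 37 C, viability read as intracellular ATP by CellTiter-Glo luminescence.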

[17] = biological target: Nuclear receptor subfamily 1 group I member 2 (Rattus norvegicus) (UniProt Q9R1A7); assay: qHTS assay for small molecule activators of the rat pregnane X receptor (rPXR) signaling pathway (AID 651751; call rule not given here); conditions: rPXR reporter cells, luciferase (One-Glo), 24 h
[18] = qHTS assay for small molecule activators of the human pregnane X receptor (PXR) signaling pathway (AID 720659; call rule not given here)
[19] = biological target: Glucocorticoid receptor (Homo sapiens) (UniProt P04150); assay: qHTS assay for small molecule agonists of glucocorticoid receptor signaling (AID 588532; active = well fitted curve in the direction sought with a large enough effect in the signal ratio, with a control signal flat; the % refers to the signal ratio); conditions: HeLa MMTV-bla, beta-lactamase ratio, agonist, 18 h; hits give high values; percent of dexamethasone control, DMSO zero
Outline: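 HeLa GRE-bla reporter cells; 18 h compound exposure at 37 C; 2 h CCF4 loading at room temperature; fluorescence at 460 and 530 nm; EC50 by Hill equation.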

[20] = biological target: Glucocorticoid receptor (Homo sapiens) (UniProt P04150); assay: qHTS assay for small molecule antagonists of glucocorticoid receptor signaling (AID 588533; active = well fitted inhibition curve with a large enough effect in the signal ratio, with a control signal flat, not every such curve was filed as active; the % refers to the signal ratio)
Outline: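 Antagonist-mode qHTS: compound titrations added to GRE-bla HeLa cells, then dexamethasone 2 nM final; 18 h, 37 C. CCF4 FRET fluorescence normalized to dexamethasone and DMSO; IC50 from Hill fit.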

Sequence of Nuclear receptor ROR-gamma (Homo sapiens) (P51449 whole entry, looked up): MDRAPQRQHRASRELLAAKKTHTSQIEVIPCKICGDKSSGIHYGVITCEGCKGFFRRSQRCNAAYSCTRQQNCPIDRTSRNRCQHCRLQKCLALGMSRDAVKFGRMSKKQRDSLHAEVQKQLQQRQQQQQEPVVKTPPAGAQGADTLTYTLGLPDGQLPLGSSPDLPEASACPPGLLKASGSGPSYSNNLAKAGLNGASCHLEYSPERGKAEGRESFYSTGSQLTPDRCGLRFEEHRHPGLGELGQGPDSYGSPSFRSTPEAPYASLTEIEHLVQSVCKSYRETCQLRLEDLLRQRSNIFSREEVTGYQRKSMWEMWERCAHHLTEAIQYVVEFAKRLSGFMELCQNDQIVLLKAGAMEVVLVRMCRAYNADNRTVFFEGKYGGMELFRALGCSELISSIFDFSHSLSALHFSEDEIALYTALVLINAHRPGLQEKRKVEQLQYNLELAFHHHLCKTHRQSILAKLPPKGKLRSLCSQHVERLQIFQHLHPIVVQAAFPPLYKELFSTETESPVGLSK
Sequence of Cytochrome P450 3A4 (Homo sapiens) (P08684 whole entry, looked up): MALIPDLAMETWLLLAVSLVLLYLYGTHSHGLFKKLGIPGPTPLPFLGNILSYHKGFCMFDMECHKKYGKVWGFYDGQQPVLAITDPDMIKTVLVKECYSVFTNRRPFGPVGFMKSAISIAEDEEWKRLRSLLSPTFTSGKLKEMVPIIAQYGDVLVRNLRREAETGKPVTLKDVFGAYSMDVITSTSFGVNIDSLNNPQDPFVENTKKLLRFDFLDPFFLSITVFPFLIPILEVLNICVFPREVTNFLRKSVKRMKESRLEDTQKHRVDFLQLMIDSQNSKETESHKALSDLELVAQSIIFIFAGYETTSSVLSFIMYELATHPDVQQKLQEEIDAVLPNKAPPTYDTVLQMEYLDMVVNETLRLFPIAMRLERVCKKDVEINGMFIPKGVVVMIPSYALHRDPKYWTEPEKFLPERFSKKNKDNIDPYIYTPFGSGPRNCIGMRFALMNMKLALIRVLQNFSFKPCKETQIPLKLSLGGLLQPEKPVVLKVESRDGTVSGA
Sequence of Glucocorticoid receptor (Homo sapiens) (P04150 whole entry, looked up): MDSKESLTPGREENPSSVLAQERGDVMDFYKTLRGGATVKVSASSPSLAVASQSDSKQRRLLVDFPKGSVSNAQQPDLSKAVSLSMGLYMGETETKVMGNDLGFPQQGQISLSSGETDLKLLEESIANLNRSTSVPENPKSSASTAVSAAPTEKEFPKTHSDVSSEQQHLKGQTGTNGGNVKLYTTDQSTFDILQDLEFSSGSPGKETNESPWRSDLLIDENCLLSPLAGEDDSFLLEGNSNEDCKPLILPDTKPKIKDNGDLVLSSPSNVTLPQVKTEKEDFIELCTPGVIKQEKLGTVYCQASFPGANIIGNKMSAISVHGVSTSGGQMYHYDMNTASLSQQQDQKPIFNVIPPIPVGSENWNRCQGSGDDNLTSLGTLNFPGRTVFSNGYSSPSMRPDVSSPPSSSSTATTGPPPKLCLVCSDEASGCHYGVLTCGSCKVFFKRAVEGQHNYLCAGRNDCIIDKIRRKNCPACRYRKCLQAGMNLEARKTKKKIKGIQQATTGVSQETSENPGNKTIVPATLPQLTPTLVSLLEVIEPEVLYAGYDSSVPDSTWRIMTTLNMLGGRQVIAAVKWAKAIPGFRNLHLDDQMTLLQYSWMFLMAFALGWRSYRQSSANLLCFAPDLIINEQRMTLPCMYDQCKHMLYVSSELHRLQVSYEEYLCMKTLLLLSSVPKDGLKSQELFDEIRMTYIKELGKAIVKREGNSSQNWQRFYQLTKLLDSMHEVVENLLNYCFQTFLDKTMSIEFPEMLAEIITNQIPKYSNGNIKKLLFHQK
Sequence of Nuclear receptor subfamily 1 group I member 2 (Rattus norvegicus) (Q9R1A7 whole entry, looked up): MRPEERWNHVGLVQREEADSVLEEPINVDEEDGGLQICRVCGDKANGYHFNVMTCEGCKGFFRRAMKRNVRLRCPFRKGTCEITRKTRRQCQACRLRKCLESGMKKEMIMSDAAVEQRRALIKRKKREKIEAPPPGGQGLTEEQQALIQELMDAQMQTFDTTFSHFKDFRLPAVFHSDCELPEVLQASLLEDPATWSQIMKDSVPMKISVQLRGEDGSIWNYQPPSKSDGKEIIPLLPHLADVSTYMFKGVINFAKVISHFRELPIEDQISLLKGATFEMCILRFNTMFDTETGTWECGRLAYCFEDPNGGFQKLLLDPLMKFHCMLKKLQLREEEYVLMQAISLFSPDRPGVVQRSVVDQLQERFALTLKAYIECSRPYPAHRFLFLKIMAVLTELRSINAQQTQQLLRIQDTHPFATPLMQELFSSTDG
Sequence of Vitamin D3 receptor (Homo sapiens) (P11473 whole entry, looked up): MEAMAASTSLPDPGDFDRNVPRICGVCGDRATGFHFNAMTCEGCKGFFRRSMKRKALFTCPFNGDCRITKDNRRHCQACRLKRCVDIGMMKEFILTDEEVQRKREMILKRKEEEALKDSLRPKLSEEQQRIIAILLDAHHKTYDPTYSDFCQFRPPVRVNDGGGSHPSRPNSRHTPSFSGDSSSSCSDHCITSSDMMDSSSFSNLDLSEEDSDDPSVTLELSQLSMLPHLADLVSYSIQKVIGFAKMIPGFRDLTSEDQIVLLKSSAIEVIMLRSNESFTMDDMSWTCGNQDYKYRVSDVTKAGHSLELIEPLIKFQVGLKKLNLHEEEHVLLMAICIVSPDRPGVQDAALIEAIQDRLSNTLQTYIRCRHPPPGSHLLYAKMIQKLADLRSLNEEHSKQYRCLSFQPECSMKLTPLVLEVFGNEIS
Sequence of Peroxisome proliferator-activated receptor gamma (Homo sapiens) (P37231 whole entry, looked up): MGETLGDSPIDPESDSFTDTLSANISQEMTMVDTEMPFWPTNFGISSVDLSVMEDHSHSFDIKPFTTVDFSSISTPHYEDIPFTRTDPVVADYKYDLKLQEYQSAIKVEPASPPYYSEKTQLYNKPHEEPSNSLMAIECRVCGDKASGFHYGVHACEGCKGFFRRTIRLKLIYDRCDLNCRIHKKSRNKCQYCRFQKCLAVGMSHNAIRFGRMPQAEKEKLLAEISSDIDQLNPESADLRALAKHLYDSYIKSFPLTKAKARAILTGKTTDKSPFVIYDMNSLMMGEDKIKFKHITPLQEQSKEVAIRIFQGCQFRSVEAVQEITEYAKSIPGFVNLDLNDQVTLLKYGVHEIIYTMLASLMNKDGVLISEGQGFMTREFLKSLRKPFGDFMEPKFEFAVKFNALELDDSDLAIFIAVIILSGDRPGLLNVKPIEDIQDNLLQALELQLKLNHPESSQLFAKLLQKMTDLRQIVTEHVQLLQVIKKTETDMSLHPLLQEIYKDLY
Sequence of Bile acid receptor (Homo sapiens) (Q96RI1 whole entry, looked up): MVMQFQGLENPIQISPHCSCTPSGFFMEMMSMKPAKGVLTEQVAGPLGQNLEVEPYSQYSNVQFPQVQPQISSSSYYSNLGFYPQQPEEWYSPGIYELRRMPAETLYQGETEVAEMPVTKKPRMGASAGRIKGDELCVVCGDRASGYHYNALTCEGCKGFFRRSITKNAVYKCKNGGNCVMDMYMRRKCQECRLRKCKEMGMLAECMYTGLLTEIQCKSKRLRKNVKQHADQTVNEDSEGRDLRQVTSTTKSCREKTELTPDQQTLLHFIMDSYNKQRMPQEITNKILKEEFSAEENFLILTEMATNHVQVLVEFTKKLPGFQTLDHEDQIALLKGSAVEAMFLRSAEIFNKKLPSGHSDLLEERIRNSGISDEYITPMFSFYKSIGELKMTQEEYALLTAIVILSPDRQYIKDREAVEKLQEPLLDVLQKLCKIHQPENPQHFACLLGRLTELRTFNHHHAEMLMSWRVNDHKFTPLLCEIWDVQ
Sequence of Estrogen receptor (Homo sapiens) (P03372 whole entry, looked up): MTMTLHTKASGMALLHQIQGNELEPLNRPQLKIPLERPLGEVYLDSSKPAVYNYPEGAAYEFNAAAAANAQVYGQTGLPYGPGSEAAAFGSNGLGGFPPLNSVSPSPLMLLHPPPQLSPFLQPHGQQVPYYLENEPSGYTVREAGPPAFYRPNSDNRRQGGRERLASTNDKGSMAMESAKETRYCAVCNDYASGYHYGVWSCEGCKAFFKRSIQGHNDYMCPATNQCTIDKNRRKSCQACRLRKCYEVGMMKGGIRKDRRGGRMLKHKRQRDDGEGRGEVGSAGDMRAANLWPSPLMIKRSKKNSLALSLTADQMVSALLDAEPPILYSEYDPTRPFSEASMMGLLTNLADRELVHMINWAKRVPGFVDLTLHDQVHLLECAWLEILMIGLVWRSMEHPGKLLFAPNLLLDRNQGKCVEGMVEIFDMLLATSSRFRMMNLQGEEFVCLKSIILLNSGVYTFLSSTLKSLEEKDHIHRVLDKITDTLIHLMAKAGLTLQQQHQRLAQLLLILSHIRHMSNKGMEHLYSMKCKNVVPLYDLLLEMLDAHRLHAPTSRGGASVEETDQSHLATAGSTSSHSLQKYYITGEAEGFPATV

Compound | Potency [1] | Potency [2] | Potency [3] | Potency [4] | Potency [5] | Potency [6] | Potency [7] | activation [8] | outcome [9] | outcome [10] | outcome [11] | Potency [12] | activation [13] | activation [14] | Potency [15] | Potency [16] | max response [17] | outcome [18] | activation [19] | Potency [20]
Cc1ccc2ccccc2c1 | inactive | inactive | inactive | inactive | inactive | inactive | inactive | -0.561% | inactive | inactive | inactive | inactive | -0.481% | -0.574% | inactive | inactive | 6.07% | inactive | – | –
C=C(C)C#N | inactive | inactive | inactive | – | inactive | inactive | 35.5 µM (active) | 0.805% and -0.908% | – | inactive | inactive | – | -0.28% and -1.48% | – | inactive | inactive | 2.68% and -1.1% | inactive | – | –
c1ccc(OP(Oc2ccccc2)Oc2ccccc2)cc1 | inactive | inactive | inactive | inactive | inactive | inactive | inactive | – | inactive | inactive | inactive | – | -2.41% and -6.19% | -3.6% and -0.416% | inactive | inactive | 0.576% and -1.05% | inactive | 10.9% and -3.42% | inactive
C=CC(C)=O | inactive | inactive | inactive | inactive | inactive | inactive | inactive | -1.53% | inactive | – | – | inactive | -2.21% | 0.254% | inactive | inactive | 1.84% | inactive | -1.11% | inactive
CCCCOCCOP(=O)(OCCOCCCC)OCCOCCCC | – | inactive | inactive | inactive | inactive | inactive | inactive | – | inactive | inactive | inactive | – | -1.25% and 0.739% | -1.15% and -0.483% | – | inactive | – | – | 0.713% and -16.4% | inactive
O=[N+]([O-])c1cccc2ccccc12 | inactive | inactive | inactive | inactive | inactive | inactive | inactive | – | inactive | – | – | – | -1.88% and -1.02% | -0.404% and -0.717% | inactive | – | 5.16% and 1.63% | inactive | – | –
OCC1CO1 (configuration not stated) | inactive | inactive | inactive | inactive | inactive | inactive | inactive | -2.37% and -0.462% | inactive | inactive | inactive | inactive | -2.94% and 1.37% | – | inactive | – | -4.01% and -4.87% | inactive | -12% | inactive
CCOc1ccc(N)cc1 | inactive | – | inactive | inactive | inactive | inactive | inactive | -2.12% | – | – | inactive | – | 1.96% | -0.228% | inactive | inactive | 3.36% | inactive | 2.46% | inactive
C=C(C)C(=O)OCC1CO1 (configuration not stated) | inactive | inactive | inactive | inactive | inactive | inactive | inactive | -3.45% | inactive | inactive | inactive | – | -0.637% | 0.768% | inactive | inactive | -2.46% | inactive | -3.77% | inactive
Cc1ccc(O)c(C)c1 | inactive | inactive | inactive | inactive | inactive | inactive | inactive | – | inactive | – | – | 398 µM (active) | -2.98% and 8.45% and 2.43% | 0.131% and -0.324% and 1.7% | inactive | inactive | -2.91% and 1.12% and -5.05% | – | 12.9% and 20.9% | inactive
C=CC(=O)OCC | – | inactive | inactive | inactive | inactive | inactive | inactive | -1.2% | inactive | – | – | inactive | – | – | inactive | inactive | -4.65% | inactive | 2.08% | inactive
CCC[CH2][Sn]([Cl])([Cl])[Cl] | inactive | inactive | inactive | inactive | inactive | inactive | inactive | -3.23% and -2.97% | inactive | – | – | 13.3 µM (active) | 0.255% and 3.17% | -0.955% and -1.49% | inactive | inactive | 2.08% and 0.146% | inactive | -4.16% and -3.24% | inactive
